Here are results for 17 sequences from paper PMC5700166.

Numbering of substitutions follows the chain as printed.

Holding throughout (assay): protein-binding microarray (PBM); PBM: ~300 nM protein, 6 mM HEPES pH 7.8, 80 mM KCl, 0.5 mM EDTA, 0.5 mM EGTA, 6% glycerol, 35 ng/ul poly-dIdC, 1% milk, 1 h, room temperature; Ap Aiptasia and Nv Nematostella (sea anemones) / Co Capsaspora / Aq Amphimedon (sponge) / Dm Drosophila / Hu human; RHD is the Rel homology domain; high values mean tight binding
Conditions in all cases: dsDNA, one strand shown

The target in one assay is T1, GST-Dm-Relish (Drosophila melanogaster, UniProt Q94527 99-473).
T1 sequence: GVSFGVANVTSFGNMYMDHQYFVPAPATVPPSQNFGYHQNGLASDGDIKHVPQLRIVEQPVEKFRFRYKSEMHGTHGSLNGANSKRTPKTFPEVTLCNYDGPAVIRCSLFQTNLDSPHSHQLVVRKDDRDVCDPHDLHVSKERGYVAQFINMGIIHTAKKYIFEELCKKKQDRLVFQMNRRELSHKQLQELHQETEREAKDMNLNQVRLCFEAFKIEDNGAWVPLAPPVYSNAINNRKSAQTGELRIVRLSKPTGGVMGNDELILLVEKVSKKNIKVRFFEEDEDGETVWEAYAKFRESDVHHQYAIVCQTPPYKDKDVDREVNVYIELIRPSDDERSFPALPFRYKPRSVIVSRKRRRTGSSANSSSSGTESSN

The next assay concerns the target T2, GST-Aq-NF-kB (Amphimedon queenslandica, UniProt A9Y5G7 2-389).
T2 sequence: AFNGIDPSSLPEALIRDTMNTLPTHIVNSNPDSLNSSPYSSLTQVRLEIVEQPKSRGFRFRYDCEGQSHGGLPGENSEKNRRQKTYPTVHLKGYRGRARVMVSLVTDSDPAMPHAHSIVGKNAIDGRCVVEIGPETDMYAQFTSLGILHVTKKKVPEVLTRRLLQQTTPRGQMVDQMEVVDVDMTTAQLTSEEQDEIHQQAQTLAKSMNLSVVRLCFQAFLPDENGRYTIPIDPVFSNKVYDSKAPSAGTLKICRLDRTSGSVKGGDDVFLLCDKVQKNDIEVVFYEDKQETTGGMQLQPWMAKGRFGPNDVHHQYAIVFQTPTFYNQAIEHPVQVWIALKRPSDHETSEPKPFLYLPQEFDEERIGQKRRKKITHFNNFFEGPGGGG

Another assay addresses GST-Hu-p50 (Homo sapiens, UniProt P19838 7-356).
A further assay has as its target T3, GST-Co-NF-kB (Capsaspora owczarzaki, UniProt F1ARL5 200-546).
T3 sequence: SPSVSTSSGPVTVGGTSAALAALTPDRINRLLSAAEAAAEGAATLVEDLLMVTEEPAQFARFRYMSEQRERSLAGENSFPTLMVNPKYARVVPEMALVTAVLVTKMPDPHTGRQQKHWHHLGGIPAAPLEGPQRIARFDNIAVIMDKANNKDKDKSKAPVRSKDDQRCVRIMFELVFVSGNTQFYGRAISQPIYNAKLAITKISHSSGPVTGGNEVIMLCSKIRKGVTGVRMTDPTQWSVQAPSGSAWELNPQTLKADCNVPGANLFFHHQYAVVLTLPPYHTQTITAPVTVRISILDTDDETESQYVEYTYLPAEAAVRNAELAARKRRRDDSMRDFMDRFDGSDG

A further assay addresses T4, GST-Ap-NF-kB RHD (Exaiptasia pallida (Aiptasia), UniProt A0A913YAJ5 2-422).
T4 sequence: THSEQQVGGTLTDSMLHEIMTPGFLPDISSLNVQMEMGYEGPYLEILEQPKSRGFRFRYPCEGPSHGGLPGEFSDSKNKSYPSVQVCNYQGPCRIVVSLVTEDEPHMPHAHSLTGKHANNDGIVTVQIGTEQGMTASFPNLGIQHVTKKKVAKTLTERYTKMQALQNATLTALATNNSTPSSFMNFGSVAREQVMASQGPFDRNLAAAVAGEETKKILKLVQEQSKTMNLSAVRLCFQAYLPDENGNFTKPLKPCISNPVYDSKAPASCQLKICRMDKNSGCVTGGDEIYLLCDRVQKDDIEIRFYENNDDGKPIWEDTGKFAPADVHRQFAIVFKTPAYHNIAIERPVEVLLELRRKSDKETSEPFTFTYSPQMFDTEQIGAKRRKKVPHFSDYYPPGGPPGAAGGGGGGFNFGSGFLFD

For assay [1], the target named is T5, GST-Nv-NF-kB (Cys allele) (Nematostella vectensis, UniProt E5G601 2-411).
T5 sequence: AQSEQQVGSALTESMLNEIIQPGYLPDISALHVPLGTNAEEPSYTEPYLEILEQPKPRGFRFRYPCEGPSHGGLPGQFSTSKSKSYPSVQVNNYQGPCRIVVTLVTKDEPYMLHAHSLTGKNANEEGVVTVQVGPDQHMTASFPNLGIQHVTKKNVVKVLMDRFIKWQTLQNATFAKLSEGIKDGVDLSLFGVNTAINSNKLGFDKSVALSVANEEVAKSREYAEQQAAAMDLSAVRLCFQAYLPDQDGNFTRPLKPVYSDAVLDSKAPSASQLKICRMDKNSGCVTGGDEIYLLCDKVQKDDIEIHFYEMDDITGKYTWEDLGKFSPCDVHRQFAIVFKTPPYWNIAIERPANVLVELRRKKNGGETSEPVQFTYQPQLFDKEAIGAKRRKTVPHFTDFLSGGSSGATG

Assay [2] concerns the target T6, GST-Nv-NF-kB (Ser allele) (Nematostella vectensis, UniProt A7UNT2 2-411).
T6 sequence: T5 sequence with Q21R, C66S, S207N, E215Q, V217A, E225K, A268E, D399E

GST-Hu-p50, sequence (P19838 7-356): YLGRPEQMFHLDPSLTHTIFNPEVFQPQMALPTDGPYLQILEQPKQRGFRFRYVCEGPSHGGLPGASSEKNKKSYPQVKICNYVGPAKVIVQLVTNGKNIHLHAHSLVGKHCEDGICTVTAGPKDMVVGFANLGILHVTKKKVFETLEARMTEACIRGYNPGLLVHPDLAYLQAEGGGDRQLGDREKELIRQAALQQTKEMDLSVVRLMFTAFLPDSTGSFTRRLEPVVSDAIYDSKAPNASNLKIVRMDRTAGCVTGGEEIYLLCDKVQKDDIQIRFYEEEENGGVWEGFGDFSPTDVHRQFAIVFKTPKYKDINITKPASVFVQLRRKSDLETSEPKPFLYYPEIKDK

As to “CCGATTAACATCACAAAAAATCCTGATGTTAATCGGGTCTTGATTCGCTTGACGCTGCTG”, the results for the binding signal with GST-Dm-Relish, with GST-Aq-NF-kB and with GST-Hu-p50 were 1.98 z-score, 1.44 z-score and 1.98 z-score, respectively.
Regarding “CCGATTAACATCAAAAATTCCAGTGATGTTAATCGGGTCTTGATTCGCTTGACGCTGCTG”, the binding signal was 1.37 z-score in the assay with GST-Co-NF-kB, 1.57 z-score with GST-Dm-Relish, 1.48 z-score with GST-Aq-NF-kB and 1.08 z-score in the assay with GST-Hu-p50.
On to “CCGATTAACATCAAGAAAATTCCTGATGTTAATCGGGTCTTGATTCGCTTGACGCTGCTG”, for which the binding signal is 1.53 z-score with GST-Dm-Relish, 1.97 z-score in the assay with GST-Aq-NF-kB and 1.07 z-score with GST-Hu-p50.
Turning to “CCGATTAACATCATGGGGCATGCTGATGTTAATCGGGTCTTGATTCGCTTGACGCTGCTG”, the results for the binding signal in the assay with GST-Ap-NF-kB RHD and in the assay with GST-Aq-NF-kB were 1.18 z-score and 1.06 z-score, respectively.
For “CCGATTAACATCAGGACCGTCCCTGATGTTAATCGGGTCTTGATTCGCTTGACGCTGCTG”, the binding signal in the assay with GST-Ap-NF-kB RHD is 4.25 z-score; in assay [1], 3.73 z-score; in the assay with GST-Aq-NF-kB, 6.42 z-score.
The like results for “CCGATTAACATCAGGCACTTCCCTGATGTTAATCGGGTCTTGATTCGCTTGACGCTGCTG” were, in that order, 1.15 z-score, 1.51 z-score and 3.6 z-score.
Take “CCGATTAACATCAGGAAAATTCCTGATGTTAATCGGGTCTTGATTCGCTTGACGCTGCTG”: the binding signal is 1.52 z-score in the assay with GST-Dm-Relish, 2.45 z-score in the assay with GST-Aq-NF-kB and 1.61 z-score in the assay with GST-Hu-p50.
Regarding “CCGATTAACATCACCAAAATTCCTGATGTTAATCGGGTCTTGATTCGCTTGACGCTGCTG”, the binding signal in assay [2] was 1.17 z-score; with GST-Dm-Relish, 1.01 z-score; with GST-Aq-NF-kB it was 1.17 z-score; with GST-Hu-p50 it was 1.51 z-score.
In the case of “CCGATTAACATCAGGAATTGCCCTGATGTTAATCGGGTCTTGATTCGCTTGACGCTGCTG”, the binding signal amounted to 1.16 z-score with GST-Ap-NF-kB RHD, 2.2 z-score in assay [1] and 4.94 z-score in the assay with GST-Aq-NF-kB.
For “CCGATTAACATCAGGAACCTCCCTGATGTTAATCGGGTCTTGATTCGCTTGACGCTGCTG”, the binding signal with GST-Ap-NF-kB RHD was determined as 1.92 z-score; in assay [1], 2.34 z-score; with GST-Aq-NF-kB, 4.17 z-score.
“CCGATTAACATCAGGACTTGCCCTGATGTTAATCGGGTCTTGATTCGCTTGACGCTGCTG”: the results for the binding signal (in the assay with GST-Ap-NF-kB RHD; in assay [1]; with GST-Aq-NF-kB) were 1.21 z-score, 1.11 z-score and 4.8 z-score, respectively.
Turning to “CCGATTAACATCATTGTCCCTTCTGATGTTAATCGGGTCTTGATTCGCTTGACGCTGCTG”, the binding signal with GST-Ap-NF-kB RHD is 2.23 z-score; in assay [1], 4.09 z-score; with GST-Aq-NF-kB, 2.67 z-score.
“CCGATTAACATCAAAAATTCCCATGATGTTAATCGGGTCTTGATTCGCTTGACGCTGCTG”: the binding signal is 5.04 z-score with GST-Ap-NF-kB RHD; 7.75 z-score in assay [1]; 6.99 z-score in assay [2]; 5.2 z-score with GST-Co-NF-kB; 7.58 z-score with GST-Dm-Relish; 6.55 z-score with GST-Aq-NF-kB.
With “CCGATTAACATCAACCAATTCCCTGATGTTAATCGGGTCTTGATTCGCTTGACGCTGCTG”, the binding signal with GST-Ap-NF-kB RHD came out at 2.49 z-score; in assay [1], 3.94 z-score; in assay [2] it was 3.98 z-score; with GST-Co-NF-kB, 1.83 z-score; with GST-Aq-NF-kB, 3.16 z-score.
Consider “CCGATTAACATCAAATATTTCCCTGATGTTAATCGGGTCTTGATTCGCTTGACGCTGCTG”, for which the binding signal worked out at 3.87 z-score with GST-Ap-NF-kB RHD; 6.57 z-score in assay [1]; 6.99 z-score in assay [2]; 5.89 z-score with GST-Co-NF-kB; 4.25 z-score with GST-Dm-Relish; 6.66 z-score with GST-Aq-NF-kB.
With “CCGATTAACATCAGGGGGGGGACTGATGTTAATCGGGTCTTGATTCGCTTGACGCTGCTG”, the binding signal in the assay with GST-Ap-NF-kB RHD is 7.06 z-score; in assay [1] it was 5.11 z-score; in assay [2], 4.69 z-score; in the assay with GST-Co-NF-kB, 4.78 z-score; with GST-Aq-NF-kB, 5.29 z-score.
For the sequence “CCGATTAACATCAGGGGAGATTATGATGTTAATCGGGTCTTGATTCGCTTGACGCTGCTG”, the binding signal in the assay with GST-Ap-NF-kB RHD came out at 6.83 z-score; in assay [1] it was 5.48 z-score; in assay [2], 6.7 z-score; in the assay with GST-Co-NF-kB it was 5.91 z-score; with GST-Dm-Relish it was 2.68 z-score; with GST-Aq-NF-kB, 4.52 z-score.
